Assay outcomes: PubChem, several laboratories
Hits are enriched below; roughly 1.4% of the tested compounds scored in any of these assays.
BCLXL inh: inhibitors of human Bcl-xL. 320,000 compounds, 0.7% hits. Q07817. AID 2129. GST-Bcl-xL / FITC-Bim BH3 peptide fluorescence polarization. inhibition, % at 10.9 µM;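 active means inhibition above the mean of all tested compounds plus 3 SD, cutoff set per campaign, cut at about 30% in these data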;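 further: 0% = DMSO wells and 100% = unlabeled Bim-BH3 peptide competitor; inhibitors lower millipolarization by displacing the labeled peptide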
Target sequence (Q07817 whole entry, looked up): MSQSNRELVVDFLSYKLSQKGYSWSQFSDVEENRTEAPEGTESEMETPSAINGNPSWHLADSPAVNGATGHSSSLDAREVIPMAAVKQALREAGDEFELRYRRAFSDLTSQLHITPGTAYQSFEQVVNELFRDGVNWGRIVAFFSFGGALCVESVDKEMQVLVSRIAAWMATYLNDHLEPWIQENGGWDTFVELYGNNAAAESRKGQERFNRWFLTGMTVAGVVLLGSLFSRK
MCL1 BIM primary: inhibitors of human MCL1 binding to BIM-BH3 peptide. inhibition, % at 10.9 µM. AID 2057. GST-MCL1 / FITC-Bim-BH3 fluorescence polarization. 320,000 compounds, 0.68% hits;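 active means inhibition above the mean inhibition of all tested compounds plus 3 SD, set per campaign, cut at about 40% in these data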;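 further: 0% = DMSO wells and 100% = unlabeled Bim-BH3 peptide control; higher means more loss of mP so more displacement of Bim peptide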
eLon inh: E. coli protease La inhibition; P0A9M0; purified E. coli Lon protease, fluorescence polarization; inhibition, % at 7.94 µM; 360,000 compounds, 0.42% hits; in the data active means inhibition above about 13%, passing the limit was not always enough;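 further: 0% = enzyme with probe and DMSO and 100% = no enzyme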
GLD-1 TGE inh: GLD-1-TGE RNA interaction inhibition (C. elegans). Q17339. purified GLD-1 + fluorescein TGE RNA, fluorescence polarization. inhibition, % at 5.96 µM. 320,000 compounds, 0.44% hits. AID 2280;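 active means percent inhibition above a per-plate cutoff, the plate mean of test compounds plus 3 SD, cut at about 30% in these data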;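 further: 0% = DMSO wells with GLD-1 and probe and 100% = wells lacking GLD-1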
MEX-5 binding: C. elegans MEX-5 TCR-2 RNA binding activity. AID 1832. MEX-5/FITC-TCR2 RNA binding, fluorescence polarization; stronger effect = lower value. activity score (negative = inhibition of binding), % at 10 µM. Q9XUB2. 300,000 compounds, 0.38% hits;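 active means inhibition past about -25% in most replicates, and total fluorescence under double the plate's negative control median, limit read from the data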;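 further: 0% = DMSO and -100% = 5 µM competing unlabeled TCR2 RNA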
Target sequence (Q9XUB2 whole entry, looked up): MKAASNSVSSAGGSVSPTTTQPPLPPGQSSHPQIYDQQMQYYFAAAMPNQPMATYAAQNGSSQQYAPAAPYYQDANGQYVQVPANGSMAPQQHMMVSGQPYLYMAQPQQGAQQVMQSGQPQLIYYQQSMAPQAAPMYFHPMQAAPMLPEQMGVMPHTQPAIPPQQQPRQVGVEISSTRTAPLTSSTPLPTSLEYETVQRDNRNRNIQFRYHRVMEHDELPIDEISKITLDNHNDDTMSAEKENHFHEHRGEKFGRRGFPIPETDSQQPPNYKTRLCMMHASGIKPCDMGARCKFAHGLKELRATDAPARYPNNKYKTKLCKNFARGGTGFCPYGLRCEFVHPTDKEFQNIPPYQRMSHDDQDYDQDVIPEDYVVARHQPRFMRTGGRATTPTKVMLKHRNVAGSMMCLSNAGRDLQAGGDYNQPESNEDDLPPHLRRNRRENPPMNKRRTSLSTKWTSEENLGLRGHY
eLon confirm: E. coli Lon inhibition confirmation; shares compounds with eLon inh; purified E. coli Lon, fluorescence polarization; inhibition, % at 7.94 µM; 1,400 compounds, 31% hits; AID 602230; in the data active means inhibition above about 16%;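 further: 0% = enzyme with probe and DMSO and 100% = no enzyme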
* = called active by the depositor; nt = no result shown.

SMILES | BCLXL inh | MCL1 BIM primary | eLon inh | GLD-1 TGE inh | MEX-5 binding | eLon confirm
O=C1C=CC(=Nc2ccc3c(c2)Cc2cc(F)ccc2-3)O1 | nt | nt | -9.2 | nt | nt | nt
Fc1ccccc1/C=N/NC(=S)Nc1ccc(Cl)cc1Cl | 0.4 | -1.6 | -0.2 | 6.1 | -2.2 | nt
C=C(C)n1c(=O)n(Cc2ccccc2C)c2ccccc21 | 5.3 | -1.4 | 0.5 | -4.2 | -0.8 | nt
Nc1[nH]c(=O)[nH]c(=O)c1N=Cc1ccccc1 | nt | nt | 90.0* | nt | nt | 53.1*
O=C(Cn1cnc2c(NCc3ccccc3)ncnc21)NCCCN1CCCC1=O | nt | nt | 0.0 | nt | nt | nt
COc1ccc(CC(=O)Nc2cc(Cl)ccc2C(=O)O)cc1 | 4.6 | 0.8 | 1.6 | -2.8 | -1.7 | nt
Cc1noc(C)c1S(=O)(=O)N(C)C[C@@H]1OCc2cnnn2CCCC(=O)N([C@@H](C)CO)C[C@H]1C | nt | nt | 14.6* | nt | nt | -10.1
COc1cccc(NC(=O)CN(C)C(=O)Cc2n[nH]c(=O)c3ccccc23)c1 | 3.8 | 1.6 | 19.2* | 0.7 | nt | -6.2
CCOC(=O)N1CCN(C(=O)CSc2ccc3nnc(-c4ccncc4)n3n2)CC1 | 6.8 | 10.8 | 24.5* | 2.7 | -0.3 | 3.4
COc1cccc(NC(=O)N2CCC(NC(=O)C3CCCCC3)CC2)c1 | -0.1 | 2.9 | -8.1 | -1.1 | 0.7 | nt
COc1cccc(OCC(O)CN2CCN(c3ccc(F)cc3)CC2)c1 (configuration not stated) | 3.9 | 8.1 | 19.6* | 1.1 | 3.9 | -14.3
CCCn1c(N)c(C(=O)CSc2n[nH]c(-c3ccc(C)cc3)n2)c(=O)[nH]c1=O | -5.4 | -0.3 | -3.8 | -4.0 | -1.2 | nt
CCCc1ccc2oc(C(=O)NCCc3cnn(C)c3)c(C)c2c1 | 3.8 | 3.1 | 19.3* | 7.2 | -2.6 | -3.5
CCOC(=O)C1CCN(C(=O)C(=O)c2cn(CC(=O)N3CCCCCC3)c3ccccc23)CC1 | 10.8 | 3.5 | 14.5 | 10.0 | -1.3 | nt
CN=C(NC(=O)Nc1c(C)cccc1C)NC(=O)Nc1c(C)cccc1C | 4.1 | -2.7 | -4.8 | -5.2 | 0.0 | nt
Cc1cc2cc(CNC(=O)c3cccc([N+](=O)[O-])c3)ccc2[nH]1 | 7.1 | 7.0 | 23.8* | 3.0 | -0.7 | -9.8
Cc1ccc(C)c(N(CC(=O)NCc2ccco2)C(=O)CNS(=O)(=O)c2ccccc2)c1 | 5.8 | 1.6 | 5.3 | -0.8 | 0.2 | nt
CCn1c(SCC(=O)N/N=C/C=C/c2ccco2)nnc1-c1ccccc1 | 13.1 | 15.9 | 3.3 | 5.0 | -2.6 | nt
CCN(CC)CCCNc1cc(C)c(C#N)c2nc3ccccc3n12 | nt | nt | -9.2 | nt | nt | nt
COc1ccc(NC(=O)NS(=O)(=O)c2ccc(C)cc2)cn1 | nt | nt | 87.5* | nt | -49.8* | 28.1*
COc1ccc(NC(=O)c2cc(-c3cc(F)ccc3OC(C)C)n[nH]2)cc1OC | nt | nt | -3.4 | nt | nt | nt
COc1ccccc1NC(=O)CCc1nc2sc3c(c2c(=O)[nH]1)CCCC3 | -6.5 | 1.0 | -29.2 | -3.3 | 0.9 | nt
CCOC(=O)N1CCN(C(=O)C(=O)c2cn(CC(=O)N3CCCCCC3)c3ccccc23)CC1 | 4.0 | 6.2 | 19.9* | 8.4 | -8.3 | 1.8
COC(=O)CCC(=O)N1CCCC(N2CCN(c3cccc(C(F)(F)F)c3)CC2)C1 (configuration not stated) | 3.9 | 13.8 | -3.1 | 3.2 | 1.0 | nt
CCOC(=O)/C=c1\s/c(=C\c2ccccc2C)c(=O)n1CC(=O)NCc1ccc2c(c1)OCO2 | -5.0 | -30.7 | -25.2 | -7.2 | -1.7 | nt
SMILES | BCLXL inh | MCL1 BIM primary | eLon inh | GLD-1 TGE inh | MEX-5 binding | eLon confirm
Cc1ccc(N(CC(=O)NC2CCCC2)C(=O)CNC(=O)c2cccs2)cc1C | -0.3 | -1.3 | 18.9* | -8.3 | 0.1 | -15.5
C[C@H]1CN([C@@H](C)CO)C(=O)CCCn2nncc2CO[C@H]1CN(C)C(=O)NC1CCCCC1 | nt | nt | 12.6* | nt | nt | -2.6
CCOc1cc(C2C(C#N)=C(N)OC(C)=C2C(C)=O)cc(Br)c1O (configuration not stated) | 115.4* | 137.5* | 24.1* | 88.4* | -69.2* | 12.7
CN(C)Cc1csc(NC(=O)Nc2ccccc2Oc2ccccc2)n1 | nt | nt | 86.2* | nt | nt | 6.1
COc1ccc(C(=O)Nc2nnc(Cc3cccs3)s2)cc1OC | 3.8 | -8.6 | 8.7 | 0.1 | -0.5 | nt
COc1ccc(C(=O)NCCS(=O)(=O)NCc2cccs2)cc1 | -0.9 | 2.1 | -3.4 | 1.2 | -0.6 | nt
COc1ccc2nc3ccccc3[n+]([O-])c2c1 | nt | nt | 193.9* | nt | nt | 138.3*
NNC(=O)CNC(=O)c1ccccc1F | 2.0 | 2.8 | 53.2* | 5.0 | -2.1 | -4.1
O=C(Nc1ncccc1O)c1cccc(S(=O)(=O)N2CCc3ccccc32)c1 | 4.8 | 6.5 | 6.8 | 2.7 | 0.4 | nt
O=C(O)CCC1(C(=O)O)OCCc2ccccc21 (configuration not stated) | 3.2 | -1.7 | 17.4* | 1.4 | 0.2 | -2.4
CC(C)(C)OC(=O)C[C@@H]1C/C=C\C[C@H](CC(=O)NCCO)C(=O)N2CCC[C@H]2COC1=O | nt | nt | 110.7* | 10.1 | nt | -7.1
CC(=O)Nc1ccccc1-c1ccc(C)o1 | 1.5 | -6.6 | 0.8 | -0.5 | 1.2 | nt
Cc1cc(C)cc(C(=O)Nc2ccncc2)c1 | -6.8 | -6.2 | 18.9* | -9.4 | 2.8 | -5.3
CSCC(=O)N1CCCC(N2CCN(c3ccc(F)cc3)CC2)C1 (configuration not stated) | 4.9 | 8.1 | -6.1 | 4.8 | 0.5 | nt
Cc1cccc(N(C)S(=O)(=O)c2ccc3[nH]c(=O)c(=O)[nH]c3c2)c1 | 1.9 | 2.9 | -1.3 | 0.8 | -1.1 | nt
Cn1c(=O)c2c(-c3ccccc3)n(-c3cccc(O)c3)cc2n(C)c1=O | nt | nt | 18.2* | nt | nt | 6.1
CCCN1CCCc2cc(CN)ccc21 | 107.7* | 127.0* | 37.5* | 45.5* | -59.7* | 46.8*
O=C(CN(C(=O)Cn1nnc(-c2ccc(F)cc2)n1)c1ccc(F)cc1)NC1CCCC1 | 3.3 | -2.8 | 18.4* | 7.6 | -0.5 | 0.6
COc1ccc(C2C(C(=O)O)c3ccccc3C(=O)N2C)cc1Br (configuration not stated) | 8.3 | 5.5 | 19.4* | 6.4 | 0.6 | -457.6
COc1cc(/C=N/NC(=O)COc2ccc(-n3cnnn3)cc2)ccc1OCC(N)=O | 2.3 | 5.7 | 21.8* | 3.2 | 1.2 | -3.3
O=C(NCc1cc(C(F)(F)F)ccc1Cl)c1cccc2c1C(=O)c1ccc(N3CCOCC3)cc1S2(=O)=O | nt | nt | -15.3 | -17.4 | nt | nt
COc1ccc(NC(=O)c2cc3ccccc3o2)cn1 | 2.9 | 6.8 | -0.8 | 0.2 | 4.1 | nt
